# Laboratory results from the supplement of paper PMC10981050.
# Where “and” joins values, the source holds several entries; their conditions need not be identical. Equal values may be shown once. Where a name gives a salt, the structure may show the parent alone.
# Legend:
# Assay in all cases: cell viability relative to vehicle control; higher = less cytotoxic
# Conditions in all cases: 10 µM
# [1] = test system: K562
# Outline: (§1)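 CRISPR-edited mutant clones and isogenic wild-type clones from four leukaemia lines were screened against Selleck bioactive, kinase and epigenetic probe libraries, with identity-inconsistent compounds excluded. Each compound was acoustically dispensed at a single 10 µM dose into 384-well plates holding 2000 cells in 50 µL medium per well. After 48 h the supernatant was removed and CellTiter-Glo luminescence was read. Viability was expressed as percent of the on-plate vehicle control and analysed in Genedata Screener.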
# [2] = test system: MARIMO
# Outline: as §1
# [3] = test system: MOLM14
# Outline: as §1
# [4] = test system: OCI-AML2
# Outline: as §1
SMILES,cell viability ([1]; SRSF2 genotype: SRSF2 P95H/wt),cell viability ([1]; SRSF2 genotype: SRSF2 wt/wt) [%],cell viability ([2]; SRSF2 genotype: SRSF2 P95H/wt) [%],cell viability ([2]; SRSF2 genotype: SRSF2 wt/wt) [%],cell viability ([3]; SRSF2 genotype: SRSF2 P95H/wt) [%],cell viability ([3]; SRSF2 genotype: SRSF2 wt/wt) [%],cell viability ([4]; SRSF2 genotype: P95H/wt) [%],cell viability ([4]; SRSF2 genotype: wt/wt) [%]
CCc1ccc(C(=O)C(C)CN2CCCCC2)cc1 (configuration not stated) [Eperisone hydrochloride],91.5% and 94.7%,93.1,81.3,95.5,38.1,70,33.5,47.8
OC[C@H]1O[C@@H](OCCc2ccc(O)cc2)[C@H](O)[C@@H](O)[C@@H]1O [Salidroside (Rhodioloside)],101% and 105%,102,106,104,105,109,101,94.6
OCCOCCN1CCN(C2=Nc3ccccc3Sc3ccccc32)CC1 [Quetiapine fumarate (Seroquel)],91.1% and 95.4%,96.3,85.8,95.8,90,94.9,74.6,87
CC(C)(C)c1nc(-c2cccc(NS(=O)(=O)c3c(F)cccc3F)c2F)c(-c2ccnc(N)n2)s1,90.3% and 101%,84.3,78.5,75.8,73.6,68.2,93.2,83.9
N#Cc1ccc2[nH]c(O)c(-c3ccc(CN4CCOCC4)cn3)c2c1,73.5% and 54.9%,78.4,81.4,97.9,71.2,93.3,98.7,123
Cn1cc(-c2ccc3nnc(C(F)(F)c4ccc5ncccc5c4)n3n2)cn1,94.1% and 97.8%,98.8,102,105,96,99.2,86.9,89.6
COc1ccc(Cl)c(Nc2nc3ccccc3nc2NS(=O)(=O)c2cccc(NC(=O)C(C)(C)N)c2)c1 [Pilaralisib (XL147)],87.3% and 96.2%,84,68.6,66,59.3,55,52.3,54.6
CC(C(=O)O)c1cccc(Oc2ccccc2)c1 (configuration not stated) [Fenoprofen calcium hydrate],95.1% and 104%,99.4,103,101,95.1,102,106,103
COc1cc(Nc2ncc(F)c(Nc3ccc4c(n3)NC(=O)C(C)(C)O4)n2)cc(OC)c1OC,99.2% and 103%,104,83.7,85.8,22.3,19.6,41.2,47.7
O=C(N[C@H](CO)[C@H](O)c1ccc([N+](=O)[O-])cc1)C(Cl)Cl [Chloramphenicol (Chloromycetin)],92.7% and 92%,94.8,104,106,95.6,96.8,96,103
Cc1ccc(Nc2ncc3c(n2)N(C)C(=O)N(c2cc(NC(=O)c4cccc(C(F)(F)F)c4)ccc2C)C3)cn1,57.3% and 59.5%,43.1,38.1,37.4,17.9,17.5,40.8,35.2
O=C(O)Cc1cccc(OCCCN(Cc2cccc(C(F)(F)F)c2Cl)CC(c2ccccc2)c2ccccc2)c1,98.2% and 93.9%,92.9,97.9,113,88.6,96.7,90.9,98.5
C=CC(=O)N1CCC[C@@H](n2nc(-c3ccc(Oc4ccccc4)cc3)c(C(N)=O)c2N)C1 [Btk inhibitor 2],81.6% and 89.2%,84.8,79.8,90.2,25.4,25.4,48.2,52.1
CO[C@@H]1[C@@H](OC(N)=O)[C@@H](O)[C@H](Oc2ccc3c(O)c(NC(=O)c4ccc(O)c(CC=C(C)C)c4)c(=O)oc3c2C)OC1(C)C [Novobiocin sodium (Albamycin)],103% and 87.6%,82.6,91.6,92.9,93.6,89.7,91.4,94.4
CC(=O)Oc1cc2c(s1)CCN(C(C(=O)C1CC1)c1ccccc1F)C2 (configuration not stated) [Prasugrel (Effient)],26.1% and 36.8%,32.7,9.74,14.8,23.1,6.67,20.9,23.1
COC(=O)c1ccccc1O [Methyl salicylate],101% and 96.7%,94.8,99.2,104,96.3,104,94.3,102
O=C(NOCC1CC1)c1ccc(F)c(F)c1Nc1ccc(I)cc1Cl,74.9% and 78.8%,69.2,37.4,35.4,39.2,30.4,39.5,46.5
Cn1cc(C(=O)Nc2ccc3c(c2)OCCO3)c2ccccc2c1=O,88.4% and 81.6%,81.2,80.4,83.5,84.3,82.8,80.3,95.8
CC(=CCNc1ncnc2c1ncn2C1OC(CO)C(O)C1O)CO (stereo not drawn) [trans-Zeatin-riboside],107% and 105%,108,99.7,110,104,105,116,117
O=C(O)C(Cc1ccccc1[N+](=O)[O-])=NNc1nc(-c2ccc(Cl)c(Cl)c2)cs1,95.8% and 93.5%,87.9,94.2,114,91.8,92.2,84.8,94

SMILES,cell viability ([1]; SRSF2 genotype: SRSF2 P95H/wt),cell viability ([1]; SRSF2 genotype: SRSF2 wt/wt) [%],cell viability ([2]; SRSF2 genotype: SRSF2 P95H/wt) [%],cell viability ([2]; SRSF2 genotype: SRSF2 wt/wt) [%],cell viability ([3]; SRSF2 genotype: SRSF2 P95H/wt) [%],cell viability ([3]; SRSF2 genotype: SRSF2 wt/wt) [%],cell viability ([4]; SRSF2 genotype: P95H/wt) [%],cell viability ([4]; SRSF2 genotype: wt/wt) [%]
CCCc1ccc(OCC(=O)N(Cc2nc(-c3cccnc3)no2)C(C)C)cc1,87.5% and 91.9%,91.3,81.5,90.4,85.6,96,77.4,83.9
O=C1[C@H](CC[C@H](O)c2ccc(F)cc2)[C@@H](c2ccc(O)cc2)N1c1ccc(F)cc1 [Ezetimibe (Zetia)],86.1% and 94.8%,102,80.6,91,82.7,90.1,80.8,88.2
Nc1nc(N)c2nc(-c3cccc(O)c3)cnc2n1,80.3% and 89.9%,83.4,63.7,59.2,57.2,57.8,48.7,53.1
COc1cc([C@@H]2c3cc4c(cc3[C@@H](O[C@@H]3O[C@@H]5CO[C@@H](c6cccs6)O[C@H]5[C@H](O)[C@H]3O)[C@H]3COC(=O)[C@H]23)OCO4)cc(OC)c1O [Teniposide (Vumon)],8.79% and 17.8%,6.27,3.97,2.15,0.52,0.37,0.66,0.72
CCOC(=O)C1=C[C@]2(CC)CCCN3CCc4c(n1c1ccccc41)[C@@H]32 [Vinpocetine (Cavinton)],93.6% and 101%,95.6,96.5,110,101,101,89.5,101
O=C1OC(COc2ccccc2[N+](=O)[O-])CC1Cc1ccccc1 (configuration not stated),95.1% and 98.1%,101,93.5,103,108,106,117,103
COc1cc2c(Oc3ccc4[nH]c(C)cc4c3F)ncnc2cc1OCCCN1CCCC1 [Cediranib (AZD2171)],4.41% and 2.97%,11.7,55.1,48.3,2.27,1.47,9.24,21.7
COC(=O)c1ccc(O)cc1 [Methyl 4-hydroxybenzoate],93% and 82.6%,88.2,90.5,94.1,91.9,95.5,91.2,90.5
O=C1/C(=C/c2cccs2)CC/C1=C\c1cccs1,99.2% and 106%,110,96.2,104,105,99.2,109,86
Cc1cc(-c2ncc(CC(=O)Nc3ccc(-c4cnccn4)cn3)cc2C)ccn1,73.5% and 84.3%,81.2,81.6,70,48.8,51.1,54.8,63.5
C[C@H](Cn1cnc2c(N)ncnc21)OCP(=O)(O)O [Tenofovir (Viread)],101%,98.5,97.2,101,105,98.3,106,109
CC(CCC(=O)NCCS(=O)(=O)O)C1CCC2C3C(O)CC4CC(O)CCC4(C)C3CCC12C (configuration not stated) [Sodium Tauroursodeoxycholate (TUDC)],91.6% and 88.5%,89.8,94,103,91.7,91.2,90.3,89.4
CC(=O)O[C@]1(C(C)=O)CC[C@H]2[C@@H]3C=C(C)C4=CC(=O)CC[C@]4(C)[C@H]3CC[C@@]21C [Megestrol Acetate],90.8% and 87.5%,86.6,56.5,46.6,84.8,87.6,61.8,73.1
C1N2CN3CN1CN(C2)C3 [Methenamine (Mandelamine)],104% and 102%,99.1,103,108,107,105,99,112
CCOC(=O)[C@H](CCc1ccccc1)N[C@@H](C)C(=O)N1CCC[C@H]1C(=O)O [Enalapril maleate (Vasotec)],106% and 100%,106,99.6,111,112,103,94.2,97.8
O=C(c1cccc(Cl)c1F)N1CCN(Cc2cccc(Nc3nccs3)n2)CC1,44.2% and 57.2%,56.6,87.8,91.5,54.9,71.4,35.6,44.1
Oc1c(F)cc(-c2cnccc2-c2ccc(N3CCOCC3)cc2)cc1F,101% and 106%,105,97.5,92.6,75.5,104,120,103
COc1ccc(/C=C/C(=O)c2c(O)cc(OC)cc2OC)cc1 [Flavokawain A],95.5% and 92.8%,92.7,78.9,82.6,72.6,103,71.2,74.3
COC(=O)CC[C@H](NC(=O)[C@H](CC(=O)OC)NC(=O)OCc1ccccc1)C(=O)N[C@H](C(=O)N[C@@H](CC(=O)OC)C(=O)CF)C(C)C,101% and 95.3%,93.7,99.4,104,100,97.3,98.4,103
